Rows were chosen to be rich in hits. Some 3.2% of all compounds tested hit in one or more screens of this group.
DENV2 CPE – inhibitors of DENV2 cytopathic effect; DENV2-infected cells, cytopathic effect rescue, plate reader; CPE inhibition, % at 9.99 µM; hit rate 1.7% among 350,000; AID 651640; in the data active = CPE inhibition above about 20%, passing the limit was not always enough; inconclusive = no clear call, values can overlap the other calls; tested in BHK-21 cells;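 also: 0% = median of neutral control wells and 100% = median of positive control wells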
rRNA inh HTS – selective bacterial rRNA inhibition in E. coli. E. coli WT GFP vs humanized-ribosome RFP mutants, fluorescence, 24 h; stronger effect = lower value; DMSO median 0, no signal -100. GFP signal change (wild-type ribosome), % (concentration not given with the values). hit rate 1.6% among 350,000;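 active = significant combined selectivity score with lowered wild-type GFP, culture density cut under 30%, mutant RFP and density less affected; inactive = any of these conditions unmet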
CaV13 ICDI inh – Disruptors of the CACNA1D IQ motif to Ca2+-dependent inactivation inhibitor domain association, primary screening, Förster resonance energy transfer in intact living …; HEK cells, CFP/YFP FRET ICDI-IQ, plate reader, 10 min; percent FRET-ratio fall versus neutral wells; inhibition, % at 12.3 µM; hit rate 0.098% among 340,000; AID 743397;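 active = mean replicate inhibition of at least 30% and at least 1% of replicates passing that level; inconclusive = only one of the two criteria is met; inactive = neither criterion is met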;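 also: 0% = median of the neutral control wells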
PGC1a acetyl inh – lowers PGC1a acetylation signal in U2OS cells; AlphaScreen anti-acetyl-lysine; with virally co-expressed GCN5 acetyltransferase; inhibition, % at 15.6 µM; hit rate 0.17% among 350,000; AID 651687;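 active = every replicate shows inhibition of at least 40%; inconclusive = mean inhibition at least 40% but some replicate below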;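 also: 0% = neutral control wells and 100% = positive control wells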
INS-1E GSIS act – GLuc luminescence reporter in INS-1E cells, primary screen for activators of glucose-dependent secretion of insulin; INS-1E GLuc reporter insulin secretion, 2-3 h; activation, % at 16.6 µM; hit rate 0.61% among 370,000;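 active = lowest replicate activation of at least 40%, so every replicate reaches that level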;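 also: 0% = median of neutral control wells and 100% = median of IBMX positive control wells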
ERAP1 HTS inh – ERAP1 (human) enzyme inhibition | Q9NZ08 | recombinant ERAP1, Leu-AMC fluorescence, 60 min | inhibition, % at 10.7 µM | hit rate 0.15% among 340,000 | AID 652197;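 active = mean replicate inhibition of at least 30%, or all replicates individually reaching that 30% level; inactive = mean below 30% and not every replicate reaching it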;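 also: 0% = neutral control wells and 100% = L-leucinethiol positive control wells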
Target sequence (Q9NZ08 whole entry, looked up): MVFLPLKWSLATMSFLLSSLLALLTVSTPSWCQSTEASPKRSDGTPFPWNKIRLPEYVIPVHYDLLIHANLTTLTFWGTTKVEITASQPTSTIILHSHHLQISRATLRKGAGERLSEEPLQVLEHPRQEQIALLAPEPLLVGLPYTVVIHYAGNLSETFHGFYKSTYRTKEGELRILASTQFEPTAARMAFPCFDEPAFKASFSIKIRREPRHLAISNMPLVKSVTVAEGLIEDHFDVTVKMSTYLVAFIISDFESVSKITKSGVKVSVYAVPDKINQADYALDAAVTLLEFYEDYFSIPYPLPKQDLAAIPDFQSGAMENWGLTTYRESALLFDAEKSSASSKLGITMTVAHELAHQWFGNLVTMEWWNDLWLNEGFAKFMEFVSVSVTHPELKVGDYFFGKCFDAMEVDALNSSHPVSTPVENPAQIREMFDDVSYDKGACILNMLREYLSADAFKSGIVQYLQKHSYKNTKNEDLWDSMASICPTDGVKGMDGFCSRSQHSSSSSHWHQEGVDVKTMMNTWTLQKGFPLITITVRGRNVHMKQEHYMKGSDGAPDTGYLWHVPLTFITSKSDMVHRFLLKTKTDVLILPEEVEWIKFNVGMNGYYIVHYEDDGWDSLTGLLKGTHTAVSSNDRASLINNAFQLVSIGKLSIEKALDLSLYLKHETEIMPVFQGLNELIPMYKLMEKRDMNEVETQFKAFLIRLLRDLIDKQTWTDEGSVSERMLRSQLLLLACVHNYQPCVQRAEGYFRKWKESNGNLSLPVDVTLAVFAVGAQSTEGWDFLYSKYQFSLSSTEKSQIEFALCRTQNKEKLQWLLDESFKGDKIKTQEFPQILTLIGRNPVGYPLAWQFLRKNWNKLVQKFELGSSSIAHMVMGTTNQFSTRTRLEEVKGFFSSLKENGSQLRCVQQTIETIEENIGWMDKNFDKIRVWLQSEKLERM
AID977621 – growth inhibition of wild-type GFP E. coli, dose response, H69 mutant RFP, cherry-pick | activity change, negative = inhibition at 50 µM | E. coli wild-type GFP strain growth, fluorescence, 24 h | shares compounds with rRNA inh HTS | 1,900 tested, under 10 active;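 active = Wild-type ribosome reporter drop at least double the humanized mutant ribosome reporter drop, growth loss under a set limit; inconclusive = no clear call, values can overlap the other calls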;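 also: wild-type GFP and H69 mutant RFP strains grown together 50/50 in each well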
AID977628 – E. coli growth inhibition, wild-type GFP versus h24 humanized RFP strain, dose response, h24 mutant RFP vs wild-type GFP, cherry-pick | shares compounds with rRNA inh HTS | E. coli WT GFP strain growth, fluorescence, 24 h | activity change, negative = inhibition at 50 µM | 1,900 tested, under 10 active;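 active = compound lowering the normal-ribosome reporter at least twice as much as the humanized-ribosome reporter, growth loss under a set limit; inconclusive = no clear call, values can overlap the other calls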;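 also: wild-type GFP and h24 humanized RFP strains co-cultured 1 to 1 per well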
* marks the source's active call; other numbers are inactive results; ? = inconclusive; / = no result given.

SMILES	DENV2 CPE	rRNA inh HTS	CaV13 ICDI inh	PGC1a acetyl inh	INS-1E GSIS act	ERAP1 HTS inh	AID977621	AID977628
CN(C)C(=O)C1C2NC(=S)N(c3cccc(Cl)c3)C1(C)Oc1ccc(Cl)cc12 (stereo unspecified)	/	-22*	-7	-9	-11	0	-2.2	/
c1ccc(-c2cn(C[C@H]3CC[C@@H]([C@@H]4CC[C@H](Cn5cc(-c6ccccn6)nn5)O4)O3)nn2)nc1	-1	14	-9	-5	/	-2	/	/
O=C(Nc1ccccc1F)N[C@H]1CC[C@@H](CCNS(=O)(=O)c2ccccc2)O[C@H]1CO	8	-1	/	0	19	2	/	/
C[C@@H]1CCCCO[C@H](CN(C)C(=O)c2ccncc2)[C@H](C)CN([C@@H](C)CO)C(=O)c2cc(NS(=O)(=O)c3ccc(Cl)cc3)ccc2O1	15	3	/	-3	-30	-4	/	/
C[C@@H]1CN([C@H](C)CO)C(=O)Cc2cc(NC(=O)NC3CCCCC3)ccc2O[C@@H]1CN(C)S(C)(=O)=O	7	4	/	-1	11	0	/	/
CCCN1[C@@H]2c3ccc(C4=CCCCC4)c(=O)n3C[C@H]1[C@H](CO)[C@H]2C(=O)NCC	-4	1	/	/	-7	1	/	/
O=C(C[C@@H]1CC[C@H]2[C@@H](COC[C@H](O)CN2C(=O)Nc2cccc(Cl)c2)O1)NCCCN1CCOCC1	-2	-39	/	0	-20	0	/	/
CC(C)(C)CC(=O)NCCc1csc(-c2ccccc2)n1	-3	-16*	-4	12	24	20	-3.8	?
CC(C)Oc1ccc(C(CC(=O)O)NC(=O)C(Sc2ccccc2)c2ccccc2)cc1 (stereo unspecified)	2	-27*	-5	7	-6	9	-16	/
CN(C)C(=O)[C@H]1[C@H](CO)[C@H]2Cn3c(ccc(-c4ccccc4F)c3=O)[C@H]2N1C(=O)C1CC1	0	3	/	/	8	/	/	/
COc1ccc(NC(=O)Nc2ccc3c(c2)C(=O)N([C@H](C)CO)C[C@@H](C)[C@H](CN(C)S(=O)(=O)c2ccc(F)cc2)OCCCC[C@@H](C)O3)cc1	4	3	/	4	18	2	/	/
Cc1ccc(-c2nc(CN3CCCCC3c3cccc(F)c3)c(C)o2)o1 (stereo unspecified)	-2	-18*	-7	-3	-4	-1	-5.9	-15
CCN(c1ccccc1)S(=O)(=O)c1cccc(C(=O)NCC(c2cccs2)N(C)C)c1 (stereo unspecified)	/	-24*	-4	/	-19	2	/	?
C[C@H](CO)N1C[C@H](C)[C@H](CN(C)Cc2ccc(Oc3ccccc3)cc2)Oc2ccc(NC(=O)Cn3cnnn3)cc2CC1=O	18	-3	/	-11	-8	5	/	/
Cc1cccc(SCC(=O)Nc2ccccc2[N+](=O)[O-])c1	2	-26*	11	/	1	1	-4.3	-15
Cc1cc(C)nc(SCCC(=O)Nc2ccccc2Cl)n1	-1	-18*	-6	2	19	0	/	-15
CC(C)CN(C(=O)c1ccco1)c1nc2ccccc2s1	-2	-19*	-2	/	-2	-1	/	?
COc1cc(C(=O)Nc2nc3ccccc3[nH]2)ccc1OC(F)F	3	-58	-17	0	-34	/	/	/
COc1ccc(CNC(=O)Cc2cn(C)c3ccccc23)c(OC)c1	8	-24*	-13	-6	-4	-8	-1.1	-6.3
O=C(c1cccc2c1-c1ccccc1C2)N1CCCCC1	-1	-22*	-4	/	-4	-3	-11	?
CCN(CC)CCNC(=O)c1cc2cc3ccc(OC)cc3nc2o1	5	-19*	-21	10	5	11	-7.9	?
COc1ccc(-c2cc(C(=O)N3CCCC3)no2)cc1OC	1	-4	-4	-5	7	0	/	/
Cc1noc(C)c1NC(=O)N(C)C[C@H]1OCCCC[C@@H](C)Oc2ccc(NC(=O)Cc3ccccc3)cc2C(=O)N([C@@H](C)CO)C[C@H]1C	-6	-2	/	4	-1	0	/	/
C[C@@H](NC(=O)C[C@H]1CC[C@@H](NC(=O)C2CCOCC2)[C@@H](CO)O1)c1ccccc1	-10	-2	/	4	-10	2	/	/
COc1cccc(-c2ccc([C@H]3[C@@H](CO)N4C(=O)CN(C(=O)C5CCC5)C[C@@H]34)cc2)c1	-9	-4	/	-30	-7	0	/	/
SMILES	DENV2 CPE	rRNA inh HTS	CaV13 ICDI inh	PGC1a acetyl inh	INS-1E GSIS act	ERAP1 HTS inh	AID977621	AID977628
CN(C)CCCNC(=O)[C@H]1[C@H](CO)[C@H]2Cn3c(ccc(-c4ccncc4)c3=O)[C@@H]1N2C(=O)C1CC1	-2	1	/	0	7	5	/	/
C[C@@H]1CN([C@H](C)CO)C(=O)Cc2cc(N(C)C)ccc2O[C@H]1CN(C)C(=O)Nc1cccc2ccccc12	-7	-2	/	4	-13	-1	/	/
Cc1noc2ncnc(SCc3ccc(C(F)(F)F)cc3)c12	7	-21*	-5	-11	0	/	-2.2	?
COc1ccccc1S(=O)(=O)N[C@H]1C=C[C@H](CC(=O)N2CCN(C)CC2)O[C@H]1CO	?	0	/	18	-18	4	/	/
COCc1nnc(NC(=O)c2ccc(S(=O)(=O)N3CCCC3)cc2)o1	-2	-23*	-4	/	14	0	-16	/
CC(C)OC(=O)c1sc2nc(-c3ccccc3)ccc2c1N	-3	-26*	11	-9	-2	1	0.58	?
N#C[C@H]1[C@@H](c2ccccc2-c2cccc(F)c2)[C@@H](CO)N1C(=O)CN1CCOCC1	8	-5	/	4	-2	0	/	/
Cc1ccccc1NC(=O)c1ccccc1N(C)S(=O)(=O)c1ccccc1	6	-19*	-5	-5	-6	-5	-21	?
CC1CCN(CC(O)COCCC23CC4CC(CC(C4)C2)C3)CC1 (stereo unspecified)	/	-40*	-8	-13	-10	0	-2.8	/
C[C@H]1CCCCO[C@@H](CN(C)C)[C@@H](C)CN([C@@H](C)CO)C(=O)c2cc(NC(=O)Nc3cccc4ccccc34)ccc2O1	5	2	/	-11	11	0	0.71	?
COc1ccc(S(=O)(=O)N(C)C[C@H]2Oc3ccc(NC(=O)CCCN(C)C)cc3C(=O)N([C@H](C)CO)C[C@@H]2C)cc1	-7	3	/	8	10	-7	/	/
OC[C@@H]1[C@H](c2ccc(C3=CCCCC3)cc2)[C@@H](CNC2CCCC2)N1CC1CC1	-16	-20	/	/	-26	-5	/	/
CN1CCN(C(=O)C[C@H]2CC[C@H]3[C@@H](COC[C@H](O)CN3C(=O)Nc3ccc(Cl)cc3)O2)CC1	-6	-25*	/	4	-6	-3	/	?
